Laboratory results: the supplement of paper PMC10933113

tested on: KeratinoSens (HaCaT ARE-luciferase) cells; assay: Nrf2/ARE luciferase activation call in qHTS KeratinoSens assay (1 = active, 0 = inactive);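 active = curve rank above 3; inactive = curve rank 0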

| Compound | Nrf2/ARE luciferase activation call |
| --- | --- |
| CCCC[N+]1(C)CCCC1.O=S(=O)([O-])C(F)(F)F | not active ARE inducer (skin sensitizer alert) (inactive) |
| C[n+]1c2cc(N)ccc2cc2ccc(N)cc21.Nc1ccc2cc3ccc(N)cc3nc2c1.[Cl-] | active ARE inducer (skin sensitizer alert) |
| CCN(CC)CCOC(=O)C1(c2ccccc2)CCCC1.CCN(CC)CCOC(=O)C1(c2ccccc2)CCCC1.O=S(=O)(O)CCS(=O)(=O)O | not active ARE inducer (skin sensitizer alert) (inactive) |
| CC(C)C[P+](C)(CC(C)C)CC(C)C.Cc1ccc(S(=O)(=O)[O-])cc1 | not active ARE inducer (skin sensitizer alert) (inactive) |
| Cc1ccc(S(=O)(=O)O)cc1.NC1CCN(c2nc3c(cc2F)c(=O)c(C(=O)O)cn3-c2ccc(F)cc2F)C1 (stereo not drawn) | not active ARE inducer (skin sensitizer alert) (inactive) |
| Cn1c(=O)c2c(ncn2C)n(C)c1=O.O=C(O)CC(O)(CC(=O)O)C(=O)O | not active ARE inducer (skin sensitizer alert) (inactive) |
| CCC(C(=O)OCCOCCN(CC)CC)c1ccccc1.O=C(O)CC(O)(CC(=O)O)C(=O)O (stereo not drawn) | not active ARE inducer (skin sensitizer alert) (inactive) |
| Nc1nc(N)nc(-c2cc(Cl)ccc2Cl)n1.O=C(O)/C=C\C(=O)O | not active ARE inducer (skin sensitizer alert) (inactive) |
| CCCCn1cc[n+](C)c1C.O=S(=O)([O-])C(F)(F)F | not active ARE inducer (skin sensitizer alert) (inactive) |
| CCCCCC[n+]1ccccc1.O=S(=O)([O-])C(F)(F)F | not active ARE inducer (skin sensitizer alert) (inactive) |
| CCOCC(O)COc1ccc(NC(=O)CC[S+](C)C)cc1.Cc1ccc(S(=O)(=O)[O-])cc1 (stereo not drawn) | not active ARE inducer (skin sensitizer alert) (inactive) |
| CNC[C@H](O)c1ccc(O)c(O)c1.O=C(O)[C@H](O)[C@@H](O)C(=O)O | not active ARE inducer (skin sensitizer alert) (inactive) |
| C[NH+](C)CCC(c1ccccc1)c1cccc[nH+]1.O=C([O-])/C=C\C(=O)[O-] (stereo not drawn) | not active ARE inducer (skin sensitizer alert) (inactive) |
| CCCCCCCCn1cc[n+](C)c1.O=S(=O)([O-])C(F)(F)F | not active ARE inducer (skin sensitizer alert) (inactive) |
| CCCC[N+]1(C)CCCCC1.O=S(=O)([O-])C(F)(F)F | not active ARE inducer (skin sensitizer alert) (inactive) |
| CC[n+]1ccccc1.O=S(=O)([O-])C(F)(F)F | not active ARE inducer (skin sensitizer alert) (inactive) |
| CN1Cc2c(N)cccc2C(c2ccccc2)C1.O=C(O)/C=C\C(=O)O (stereo not drawn) | not active ARE inducer (skin sensitizer alert) (inactive) |

| Compound | Nrf2/ARE luciferase activation call |
| --- | --- |
| CCN(C(=O)c1cc(C)cc(OC[C@H](C)Nc2ccncc2)c1)C(C)C.Cc1ccc(S(=O)(=O)O)cc1 | not active ARE inducer (skin sensitizer alert) (inactive) |
| CC1(C)S[C@@H]2[C@H](NC(=O)Cc3ccccc3)C(=O)N2[C@H]1C(=O)O.CC1(C)S[C@@H]2[C@H](NC(=O)Cc3ccccc3)C(=O)N2[C@H]1C(=O)O.c1ccc(CNCCNCc2ccccc2)cc1 | not active ARE inducer (skin sensitizer alert) (inactive) |
| CCCc1nc(C)c2c(=O)nc(-c3cc(S(=O)(=O)N4CCN(CC)CC4)ccc3OCC)[nH]n12.O=C(O)CC(O)(CC(=O)O)C(=O)O | not active ARE inducer (skin sensitizer alert) (inactive) |
| CN1CCC[C@@H]1CCO[C@](C)(c1ccccc1)c1ccc(Cl)cc1.O=C(O)/C=C/C(=O)O | not active ARE inducer (skin sensitizer alert) (inactive) |
| Cc1ccccc1C(OCCN(C)C)c1ccccc1.O=C(O)CC(O)(CC(=O)O)C(=O)O (stereo not drawn) | not active ARE inducer (skin sensitizer alert) (inactive) |
| O=C(O)/C=C/C(=O)O.c1ccc(C(O[C@H]2CCCN(CCc3ccc4c(c3)OCO4)C2)c2ccccc2)cc1 | not active ARE inducer (skin sensitizer alert) (inactive) |
| CCCC[n+]1ccccc1C.O=S(=O)([O-])C(F)(F)F | not active ARE inducer (skin sensitizer alert) (inactive) |
| COc1ccc(CN(CCN(C)C)c2ccccn2)cc1.O=C(O)/C=C\C(=O)O | not active ARE inducer (skin sensitizer alert) (inactive) |
| C[C@@H](CN(C)C)CN1c2ccccc2Sc2ccccc21.C[C@@H](CN(C)C)CN1c2ccccc2Sc2ccccc21.O=C(O)[C@@H](O)[C@@H](O)C(=O)O | not active ARE inducer (skin sensitizer alert) (inactive) |
| Cc1ccsc1/C=C/C1=NCCCN1C.O=C(O)[C@@H](O)[C@@H](O)C(=O)O | not active ARE inducer (skin sensitizer alert) (inactive) |
| CCn1cc[n+](C)c1C.O=S(=O)([O-])C(F)(F)F | not active ARE inducer (skin sensitizer alert) (inactive) |
| CC(=O)c1ccc2c(c1)N(CCCN(C)C)c1ccccc1S2.O=C(O)/C=C\C(=O)O | not active ARE inducer (skin sensitizer alert) (inactive) |
| O=C(CCC1CCN(Cc2ccccc2)CC1)c1ccc2c(c1)NCCCC2.O=C(O)/C=C/C(=O)O | not active ARE inducer (skin sensitizer alert) (inactive) |
| CN(CCOc1ccc(CC2SC(=O)NC2=O)cc1)c1ccccn1.O=C(O)/C=C\C(=O)O (stereo not drawn) | not active ARE inducer (skin sensitizer alert) (inactive) |
| CN(C)CCN(Cc1ccccc1)c1ccccn1.O=C(O)CC(O)(CC(=O)O)C(=O)O | not active ARE inducer (skin sensitizer alert) (inactive) |
| CC(C)(C)NC[C@H](O)COc1nsnc1N1CCOCC1.O=C(O)/C=C\C(=O)O | not active ARE inducer (skin sensitizer alert) (inactive) |
